Laboratory results from PubChem BioAssay AID651926 (Vanderbilt Specialized Chemistry Center, 2012).
Activity calls are given as the source filed them. How the calls were made is not given here.

Biological target: Histone deacetylase 2 (Homo sapiens) (UniProt Q92769)
Experiment: HDAC2 enzyme inhibition, profiling panel, selectivity assay for E-cadherin restoration project, biochemical, HDAC isoform panel (AID 651926)

Histone deacetylase 2 (Homo sapiens), sequence (Q92769 whole entry, looked up, canonical isoform): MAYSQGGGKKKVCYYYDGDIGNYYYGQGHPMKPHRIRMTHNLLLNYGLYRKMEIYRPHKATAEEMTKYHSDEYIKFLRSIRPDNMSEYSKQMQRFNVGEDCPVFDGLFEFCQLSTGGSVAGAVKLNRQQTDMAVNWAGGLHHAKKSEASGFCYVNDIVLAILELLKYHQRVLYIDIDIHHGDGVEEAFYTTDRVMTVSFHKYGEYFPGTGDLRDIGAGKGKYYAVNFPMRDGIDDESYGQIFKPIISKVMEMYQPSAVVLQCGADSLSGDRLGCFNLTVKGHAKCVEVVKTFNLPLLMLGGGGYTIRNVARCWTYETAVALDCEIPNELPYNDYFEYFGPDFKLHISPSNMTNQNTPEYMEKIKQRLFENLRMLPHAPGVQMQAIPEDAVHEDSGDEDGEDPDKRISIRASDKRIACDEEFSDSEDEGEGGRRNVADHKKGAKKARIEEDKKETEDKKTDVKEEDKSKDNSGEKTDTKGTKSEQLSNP

`O=C(NCCCNC(=O)c1ccc[nH]c1=O)c1cc(-c2ccccc2)on1` was tested, and the outcome was “inactive”.
